Measured values reported in ChEMBL document CHEMBL1961873, “Compounds: GSK PKIS; Assays: Nanosyn kinase panel” (2012).

The compounds below were run against Fibroblast growth factor receptor 3 (Homo sapiens) (UniProt P22607). Details: at 1 µM.
Fibroblast growth factor receptor 3 (Homo sapiens), sequence (P22607 23-806 limits assumed): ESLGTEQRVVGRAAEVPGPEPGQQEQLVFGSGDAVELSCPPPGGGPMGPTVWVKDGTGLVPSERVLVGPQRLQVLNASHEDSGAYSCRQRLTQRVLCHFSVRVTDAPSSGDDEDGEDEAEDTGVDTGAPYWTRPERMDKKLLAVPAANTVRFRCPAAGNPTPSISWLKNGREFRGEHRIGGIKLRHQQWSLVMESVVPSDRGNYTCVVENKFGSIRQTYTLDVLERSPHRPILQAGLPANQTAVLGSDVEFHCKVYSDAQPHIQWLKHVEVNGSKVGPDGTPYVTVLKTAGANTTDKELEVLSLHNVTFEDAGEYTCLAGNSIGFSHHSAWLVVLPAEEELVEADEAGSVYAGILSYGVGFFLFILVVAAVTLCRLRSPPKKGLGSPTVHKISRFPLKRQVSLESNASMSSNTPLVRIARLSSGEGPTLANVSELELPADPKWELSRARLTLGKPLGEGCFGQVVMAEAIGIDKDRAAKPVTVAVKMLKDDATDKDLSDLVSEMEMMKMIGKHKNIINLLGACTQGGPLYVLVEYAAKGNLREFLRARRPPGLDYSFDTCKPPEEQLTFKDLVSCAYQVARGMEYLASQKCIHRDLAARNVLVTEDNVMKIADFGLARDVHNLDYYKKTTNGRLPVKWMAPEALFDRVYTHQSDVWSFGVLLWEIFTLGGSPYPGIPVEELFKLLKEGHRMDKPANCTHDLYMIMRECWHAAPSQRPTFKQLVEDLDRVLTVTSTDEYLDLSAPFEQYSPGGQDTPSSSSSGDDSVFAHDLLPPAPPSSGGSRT

| SMILES | inhibition [%] |
| --- | --- |
| NS(=O)(=O)c1ccc(NC=C2C(=O)Nc3ccc4ncsc4c32)cc1 | 65 |
| CCS(=O)(=O)c1ccc(OC)c(Nc2ncc(-c3cccc(OC)c3)o2)c1 | 70 |
| c1ccc(Cc2nc3ccc(Nc4ncnc5ccccc45)cc3[nH]2)cc1 | 5.34 |
| NC(=O)c1cccc(Nc2nccc(Nc3cccc(F)c3)n2)c1 | 9.81 |
| CCCN1CCCC(c2ccc(Nc3nc(Nc4cc(F)ccc4C(N)=O)c4cc[nH]c4n3)c(OC)c2)C1 (centres undefined) | 4.56 |

The compounds below were run against Fibroblast growth factor receptor 4 (Homo sapiens) (UniProt P22455). Details: at 0.1 µM.
Fibroblast growth factor receptor 4 (Homo sapiens), sequence (P22455 22-802 limits assumed): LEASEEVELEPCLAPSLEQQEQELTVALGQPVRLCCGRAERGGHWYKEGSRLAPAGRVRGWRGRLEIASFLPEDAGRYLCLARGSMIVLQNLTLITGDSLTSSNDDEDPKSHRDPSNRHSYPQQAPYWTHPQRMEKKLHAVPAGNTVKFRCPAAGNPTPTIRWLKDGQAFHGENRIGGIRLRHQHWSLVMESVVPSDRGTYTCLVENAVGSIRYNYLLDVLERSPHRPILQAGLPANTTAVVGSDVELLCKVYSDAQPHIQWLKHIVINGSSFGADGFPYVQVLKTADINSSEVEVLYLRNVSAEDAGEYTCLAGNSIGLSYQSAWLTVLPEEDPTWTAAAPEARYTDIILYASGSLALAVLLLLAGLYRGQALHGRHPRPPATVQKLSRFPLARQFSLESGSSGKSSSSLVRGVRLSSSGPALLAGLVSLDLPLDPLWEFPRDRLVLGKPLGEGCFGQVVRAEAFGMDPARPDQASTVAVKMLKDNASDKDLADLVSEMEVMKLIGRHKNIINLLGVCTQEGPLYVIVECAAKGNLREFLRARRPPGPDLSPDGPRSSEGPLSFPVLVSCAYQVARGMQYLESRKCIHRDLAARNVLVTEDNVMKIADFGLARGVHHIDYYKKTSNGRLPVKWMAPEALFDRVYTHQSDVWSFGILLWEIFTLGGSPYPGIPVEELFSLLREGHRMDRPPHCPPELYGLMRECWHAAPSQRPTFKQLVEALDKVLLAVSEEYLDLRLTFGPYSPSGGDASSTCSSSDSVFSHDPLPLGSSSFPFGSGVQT

| SMILES | inhibition [%] |
| --- | --- |
| CCn1c(-c2nonc2N)nc2ccc(F)cc21 | 2.81 |
| [O-][S+]1CCN(Cc2ccc(-c3ccc4ncnc(Nc5ccc(OCc6ccccc6)c(Cl)c5)c4c3)o2)CC1 | -0.05 |
| N#Cc1cccc(Nc2nccc(-c3cnn4ncccc34)n2)c1 | -0.11 |
| CS(=O)(=O)CCNCc1nc(-c2ccc3ncnc(Nc4ccc(OCc5cccc(C(F)(F)F)c5)cc4)c3c2)cs1 | 4.89 |
| COC(=O)c1ccc2c(c1)C(=Cc1cc(Br)c(O)c(Br)c1)C(=O)N2 | 4.35 |
| NS(=O)(=O)c1cccc(-c2cc3ccncc3cc2OCc2ccccc2)c1 | 0.02 |
| COc1ccc(-c2nn3ncccc3c2-c2ccnc(Nc3cccc(C(F)(F)F)c3)n2)cc1 | 1.02 |
| Cc1cc(O)cc(C)c1/C=C/c1cncc(C(=O)N(C)C)c1 | -0.32 |
| COc1cc(/C=N/Nc2ncnc3c2cnn3C(C)C)ccc1O | -8.41 |
| CCOc1nccc2c1nc(-c1nonc1N)n2CC | 2.6 |
| Oc1cccc(-c2nc(-c3ccccc3)[nH]c2-c2ccncc2)c1 | 1.36 |
| Nc1nccc(C#Cc2cncnc2Nc2ccc(OCc3cccc(F)c3)c(Cl)c2)n1 | 2.52 |
| Cc1ccc2c(-c3ccnc(Nc4ccc5c(c4)OCCO5)n3)c(-c3ccc(C(F)(F)F)cc3)nn2n1 | 1.94 |
| CS(=O)(=O)Nc1cccc(-c2ccc3c(NC(=O)C4CC4)n[nH]c3c2)c1 | -5.5 |
| Cc1cc(-c2ccccn2)cc(C)c1/C=C/c1cncc(-c2nn[nH]n2)c1 | 2.42 |
| CN(C)CCCn1c(-c2nonc2N)nc2cnccc21 | -1.87 |
| Cc1cc(Cl)cc2c1NC(=O)C2=NNc1ccc(S(N)(=O)=O)cc1 | -0.13 |

| SMILES | inhibition [%] |
| --- | --- |
| CN(c1ccc(NC(=O)Nc2ccc(OC(F)(F)F)cc2)cc1)c1ccnc(Nc2cccc(S(N)(=O)=O)c2)n1 | -0.53 |
| COc1cc2ncn(-c3cc(OCc4ccccc4S(C)(=O)=O)c(C#N)s3)c2cc1OC | 2 |
| Cc1ccc(O)cc1Nc1ccnc2ccc(S(C)(=O)=O)cc12 | -0.45 |
| CN1CCN(C(=O)c2ccc(NC(=O)Nc3ccc(N(C)c4ccnc(Nc5ccc(CS(C)(=O)=O)cc5)n4)cc3)cc2)CC1 | 4.73 |
| COC(=O)Nc1nc2cc(Oc3ccc(NC(=O)Nc4cccc(Br)c4)cc3)ccc2[nH]1 | -1.88 |
| NS(=O)(=O)c1ccc(N/N=C2\C(=O)Nc3ccc(Cl)cc32)cc1 | -1.18 |
| Cc1nc(-c2ccccc2)n2nc(NCCCN3CCOCC3)ncc12 | 6.31 |
| COc1cc(Nc2nccc(-c3cnn4ncccc34)n2)cc(OC)c1 | 1.2 |
| NS(=O)(=O)c1cccc(Nc2cc(-c3ccc(F)cc3)n[nH]2)c1 | 0.98 |
| COc1ccc2ncnc(Nc3ccc(OCc4ccccc4)cc3)c2c1 | 1.47 |
| Cc1ccc2c(c1)/C(=N/Nc1ccc(S(N)(=O)=O)cc1)C(=O)N2 | -1.85 |
| Cc1ccc(C(=O)NC2CC2)cc1-c1ccc2[nH]ncc2c1 | 1.43 |
| NS(=O)(=O)c1ccc(NC=C2C(=O)Nc3ccc4ncsc4c32)cc1 | -2.6 |
| CCS(=O)(=O)c1ccc(OC)c(Nc2ncc(-c3cccc(OC)c3)o2)c1 | 2.6 |
| c1ccc(Cc2nc3ccc(Nc4ncnc5ccccc45)cc3[nH]2)cc1 | -1.72 |
| NC(=O)c1cccc(Nc2nccc(Nc3cccc(F)c3)n2)c1 | 2.38 |
| CCCN1CCCC(c2ccc(Nc3nc(Nc4cc(F)ccc4C(N)=O)c4cc[nH]c4n3)c(OC)c2)C1 (centres undefined) | 0.72 |
